Measurements from PubChem BioAssay AID1159580 (chemical genetic matrix, 2015).
About 2,000 (36%) of roughly 5,500 compounds were called active. Roughly 18% stayed inconclusive and do not appear here. Rule as the data show it: active = normalized growth mostly below about 0.91 (no sharp cut-off); inconclusive = no clear call, values can overlap the other calls; inactive = mostly above about 0.92. The list shows a part of the results.

Experiment: chemical genetic growth profiling, strain panel (AID 1159580);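 also: tested at 20 µM; growth read once vehicle control cultures reached saturation at 30 °C; 1 = growth at the plate median or of vehicle wells; lower values mean less growth of the strain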
Conditions: S. cerevisiae deletion strains, growth OD

Measured: normalized growth

CNC(=O)OCC[N+](C)(C)C
inactive: locus YAL013W, strain DEP1, active compounds read low 0.99 | locus YAL040C, strain CLN3, active compounds read low 1 | locus YCL061C, strain MRC1 (second series), active compounds read low 0.992 | locus YDR363W, strain ESC2, active compounds read low 0.957 | locus YER002W, strain NOP16, active compounds read low 0.968 | locus YJR075W, strain HOC1, active compounds read low 1.01 | locus YNL128W, strain TEP1, active compounds read low 1 | locus YNL153C, strain GIM3, active compounds read low 0.983 | locus YNL175C, strain NOP13, active compounds read low 0.973 | locus YNL197C, strain WHI3, active compounds read low 0.962 | locus YNL224C, strain SQS1, active compounds read low 0.989 | locus YOR083W, strain WHI5 (second series), active compounds read low 0.985
